According to PubChem BioAssay AID720594 (Broad Institute, 2013):
Potency and affinity values are given separately. Active and inactive are the calls of the source.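 Rule for the calls: active = falling ATP light signal with a fitted half-maximal concentration at most twice the highest valid tested dose; inconclusive = flat fit with moderate signal loss, or poor fit; inactive = the rest.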

test: ATP-based viability loss in HepG2 cells – cell-based, CellTiter-Glo luminescence, dry powder, set 3, cytotoxicity control, dose response (AID 720594); conditions: 72 h; series mostly up to 26 µM

**Q.** For `c1ccc(-c2nc(-c3ccncc3)n[nH]2)nc1`, which outcome is on record?
**A.** The outcome was “inactive”.

**Q.** With `Cc1ccc(C(=O)Nc2nc(-c3ccccn3)cs2)cc1S(=O)(=O)N1CCOCC1` as the compound, how does the outcome read?
**A.** The outcome was “inactive”.

**Q.** With `CC1CCN(S(=O)(=O)c2ccc(C(=O)Nc3nnc(-c4ccccn4)o3)cc2)CC1` as the compound, how does the outcome read?
**A.** The outcome was “inactive”.

**Q.** For `Nc1nc(-c2ccccn2)nc(N)c1Cc1ccc(Cl)cc1Cl`, which outcome is on record?
**A.** The outcome was “inactive”.

**Q.** Which outcome does the source give for `CC(C)Cc1nnc(NC(=O)c2cccc(S(=O)(=O)N3CCOCC3)c2)s1` here?
**A.** Its outcome is “inactive”.

**Q.** For `FC(F)(F)c1cc(-c2nn[nH]n2)cc(C(F)(F)F)c1`, which outcome is on record?
**A.** Its outcome is “inactive”.

**Q.** Which outcome does the source give for `O=C(Nc1nc(-c2ccncc2)cs1)c1cccc(S(=O)(=O)N2CCOCC2)c1` here?
**A.** Its outcome is “inactive”.

**Q.** With `O=C(CSc1n[nH]c(-c2ccccn2)n1)Nc1ccc(Cl)cc1` as the compound, how does the outcome read?
**A.** The outcome was “inactive”.

**Q.** For `CCCCC(=O)NC(c1ccco1)c1ccc2cccnc2c1O` (stereo not drawn), which outcome is on record?
**A.** Its outcome is “inactive”.

**Q.** For `O=C(CSc1ccc(-c2ccccn2)nn1)Nc1nccs1`, which outcome is on record?
**A.** The outcome was “inactive”.

**Q.** With `Cc1c(C(=O)N(C)C)sc2nc(-c3ccccn3)[nH]c(=O)c12` as the compound, how does the outcome read?
**A.** Its outcome is “inactive”.

**Q.** For `CCc1cc2c(=O)[nH]c(-c3ccccn3)nc2s1`, which outcome is on record?
**A.** The outcome was “inactive”.

**Q.** With `CC1CCN(S(=O)(=O)c2ccc(C(=O)Nc3nnc(C4CC4)o3)cc2)CC1` as the compound, how does the outcome read?
**A.** Its outcome is “inactive”.

**Q.** With `Cc1nnc(NC(=O)c2ccc(S(=O)(=O)N3CCCCC3)cc2)o1` as the compound, how does the outcome read?
**A.** Its outcome is “inactive”.

**Q.** Which outcome does the source give for `Cc1ccc(C(=O)Nc2nc(-c3ccccn3)cs2)o1` here?
**A.** Its outcome is “inactive”.

**Q.** Which outcome does the source give for `O=C(Nc1nc(-c2ccccn2)cs1)c1ccc(S(=O)(=O)N2CCOCC2)cc1` here?
**A.** Its outcome is “inactive”.

**Q.** Which outcome does the source give for `CC1CCN(S(=O)(=O)c2ccc(C(=O)Nc3nnc(-c4ccco4)o3)cc2)CC1` here?
**A.** The outcome was “inactive”.

**Q.** With `O=C(CSc1ccc(-c2ccccn2)nn1)N1CCCC1` as the compound, how does the outcome read?
**A.** The outcome was “inactive”.

**Q.** With `O=C(Cc1ccccc1)NC(c1ccco1)c1ccc2cccnc2c1O` (stereo not drawn) as the compound, how does the outcome read?
**A.** Its outcome is “inactive”.

**Q.** With `CC1CC(C)CN(S(=O)(=O)c2ccc(C(=O)Nc3nnc(C4=COCCO4)o3)cc2)C1` (stereo not drawn) as the compound, how does the outcome read?
**A.** Its outcome is “inactive”.

**Q.** Which outcome does the source give for `COC(=O)Cc1cc(=O)n(-c2nc3ccccc3[nH]2)[nH]1` here?
**A.** The outcome was “inactive”.

**Q.** With `COC(=O)c1ccc(NC(=O)CSc2ccc(-c3ccccn3)nn2)cc1` as the compound, how does the outcome read?
**A.** The outcome was “inactive”.

**Q.** With `CC1CCN(S(=O)(=O)c2ccc(C(=O)Nc3nnc(-c4ccno4)o3)cc2)CC1` as the compound, how does the outcome read?
**A.** The outcome was “inactive”.

**Q.** For `O=C(Nc1nnc(-c2ccc(F)cc2)o1)c1ccc(S(=O)(=O)N2CCCCC2)cc1`, which outcome is on record?
**A.** Its outcome is “inactive”.

**Q.** For `O=C(Nc1nc(-c2ccccn2)cs1)c1ccco1`, which outcome is on record?
**A.** The outcome was “inactive”.

**Q.** Which outcome does the source give for `Cc1ccc(S(=O)(=O)CCc2nnc(NC(=O)c3ccccc3)s2)cc1` here?
**A.** The outcome was “inactive”.

**Q.** With `O=C(Nc1nnc(C2=COCCO2)o1)c1ccc(S(=O)(=O)N2CCCCC2)cc1` as the compound, how does the outcome read?
**A.** The outcome was “inactive”.

**Q.** Which outcome does the source give for `Cc1ccc(C(=O)Nc2nc(-c3ccccc3)cs2)o1` here?
**A.** Its outcome is “inactive”.

**Q.** Which outcome does the source give for `O=C(CSc1ccc(-c2ccccn2)nn1)Nc1ccccc1` here?
**A.** The outcome was “inactive”.

**Q.** Which outcome does the source give for `Cc1cccc(NC(=O)CSc2ccc(-c3ccccn3)nn2)c1C` here?
**A.** Its outcome is “inactive”.

**Q.** Which outcome does the source give for `CC(C)CC(=O)NC(c1cccs1)c1ccc2cccnc2c1O` (stereo not drawn) here?
**A.** The outcome was “inactive”.

**Q.** Which outcome does the source give for `O=C(CSc1ccc(-c2ccccn2)nn1)NC1CCCCC1` here?
**A.** The outcome was “inactive”.

**Q.** With `O=C(Nc1nc(-c2ccncc2)cs1)c1ccco1` as the compound, how does the outcome read?
**A.** Its outcome is “inactive”.
